# Assays:
# Assay in all cases: DAPPL (digital affinity profiling via proximity ligation, sequencing); 10 mM Tris-HCl pH 7.5, 50 mM NaCl, 1 mM DTT, 4% glycerol, room temperature, 30 min; GST-TFs on glutathione beads, 16-mer random dsDNA library, 0.1% formaldehyde crosslink after washing; high values mean tight binding
# [1] = target: T1, FLI1 (Homo sapiens, UniProt Q01543 1-452); details: protein: recombinant; tags: N-terminal GST; dsDNA, one strand shown
# T1 sequence: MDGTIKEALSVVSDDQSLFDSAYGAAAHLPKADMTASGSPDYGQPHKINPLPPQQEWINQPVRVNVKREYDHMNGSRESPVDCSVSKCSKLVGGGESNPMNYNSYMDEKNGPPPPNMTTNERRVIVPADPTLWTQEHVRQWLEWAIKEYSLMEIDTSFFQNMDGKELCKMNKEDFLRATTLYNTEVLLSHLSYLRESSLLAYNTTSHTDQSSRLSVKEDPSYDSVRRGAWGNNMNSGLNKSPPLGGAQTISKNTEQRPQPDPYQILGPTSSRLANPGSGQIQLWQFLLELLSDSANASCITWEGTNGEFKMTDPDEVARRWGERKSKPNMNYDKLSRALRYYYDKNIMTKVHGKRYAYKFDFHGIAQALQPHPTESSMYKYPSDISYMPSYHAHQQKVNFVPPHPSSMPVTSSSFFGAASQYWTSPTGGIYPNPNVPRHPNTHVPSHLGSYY
# In short: (§1)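 A tag-only sample was pooled with DNA-barcoded human transcription factors that had been expressed in yeast as GST fusions and captured on glutathione beads. The pools were incubated for 30 min at room temperature with 200 nmole of a random double-stranded 16-mer DNA library in Tris/NaCl/DTT/glycerol buffer, then washed, crosslinked with 0.1% formaldehyde, proximity-ligated (BsaI/T4 ligase, 1 h, 37 °C), PCR-amplified and sequenced on an Illumina NextSeq500. Binding signal is each hexamer's read frequency for a factor divided by its frequency for the tag-only sample.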
# [2] = target: T2, ELK1 (Homo sapiens, UniProt P19419 1-428); details: protein: recombinant; tags: N-terminal GST; dsDNA, one strand shown
# T2 sequence: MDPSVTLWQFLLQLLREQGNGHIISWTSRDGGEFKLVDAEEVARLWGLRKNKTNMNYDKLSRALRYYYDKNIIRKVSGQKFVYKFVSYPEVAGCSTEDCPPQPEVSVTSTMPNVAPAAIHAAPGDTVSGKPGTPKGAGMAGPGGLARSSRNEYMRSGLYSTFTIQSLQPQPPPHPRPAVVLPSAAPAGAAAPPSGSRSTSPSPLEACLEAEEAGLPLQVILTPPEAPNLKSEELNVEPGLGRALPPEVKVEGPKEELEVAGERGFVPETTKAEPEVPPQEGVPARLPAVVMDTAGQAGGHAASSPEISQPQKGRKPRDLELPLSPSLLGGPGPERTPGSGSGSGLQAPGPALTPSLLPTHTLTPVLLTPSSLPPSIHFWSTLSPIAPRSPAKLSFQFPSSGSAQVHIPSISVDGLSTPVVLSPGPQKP
# In short: as §1
# [3] = target: T3, GABPA (Homo sapiens, UniProt Q06546 1-454); details: protein: recombinant; tags: N-terminal GST; dsDNA, one strand shown
# T3 sequence: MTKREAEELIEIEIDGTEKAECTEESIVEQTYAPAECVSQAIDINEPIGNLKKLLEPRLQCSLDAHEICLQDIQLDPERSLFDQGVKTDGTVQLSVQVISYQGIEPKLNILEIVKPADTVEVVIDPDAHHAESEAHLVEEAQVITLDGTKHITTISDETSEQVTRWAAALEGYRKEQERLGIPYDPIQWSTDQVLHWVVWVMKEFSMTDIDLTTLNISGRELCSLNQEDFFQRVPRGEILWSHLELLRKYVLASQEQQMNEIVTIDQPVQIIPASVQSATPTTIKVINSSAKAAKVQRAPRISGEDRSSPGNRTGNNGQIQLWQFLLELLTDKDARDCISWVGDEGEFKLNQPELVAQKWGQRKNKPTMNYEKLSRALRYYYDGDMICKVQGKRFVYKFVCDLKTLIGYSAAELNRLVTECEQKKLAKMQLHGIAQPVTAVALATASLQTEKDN
# In short: as §1
# [4] = target: T4, ERG (Homo sapiens, UniProt P11308 1-479); details: protein: recombinant; tags: N-terminal GST; dsDNA, one strand shown
# T4 sequence: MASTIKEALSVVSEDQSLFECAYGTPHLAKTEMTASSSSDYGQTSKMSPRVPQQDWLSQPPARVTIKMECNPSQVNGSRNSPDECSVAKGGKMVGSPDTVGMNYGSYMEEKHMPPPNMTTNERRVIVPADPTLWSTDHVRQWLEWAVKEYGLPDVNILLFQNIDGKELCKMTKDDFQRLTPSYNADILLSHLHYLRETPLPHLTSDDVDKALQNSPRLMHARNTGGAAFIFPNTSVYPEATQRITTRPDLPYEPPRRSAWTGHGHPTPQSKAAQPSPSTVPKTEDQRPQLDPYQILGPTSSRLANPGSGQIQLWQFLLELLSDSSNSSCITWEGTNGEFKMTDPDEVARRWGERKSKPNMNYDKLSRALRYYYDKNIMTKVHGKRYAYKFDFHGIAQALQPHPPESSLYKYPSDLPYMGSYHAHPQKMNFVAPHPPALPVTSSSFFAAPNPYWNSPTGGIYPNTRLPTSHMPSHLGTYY
# In short: as §1
# [5] = target: ELF1 (Homo sapiens, UniProt P32519 1-619); details: protein: recombinant; tags: N-terminal GST; dsDNA, one strand shown
# In short: as §1
# [6] = target: T5, EHF (Homo sapiens, UniProt Q9NZC4 1-300); details: protein: recombinant; tags: N-terminal GST; dsDNA, one strand shown
# T5 sequence: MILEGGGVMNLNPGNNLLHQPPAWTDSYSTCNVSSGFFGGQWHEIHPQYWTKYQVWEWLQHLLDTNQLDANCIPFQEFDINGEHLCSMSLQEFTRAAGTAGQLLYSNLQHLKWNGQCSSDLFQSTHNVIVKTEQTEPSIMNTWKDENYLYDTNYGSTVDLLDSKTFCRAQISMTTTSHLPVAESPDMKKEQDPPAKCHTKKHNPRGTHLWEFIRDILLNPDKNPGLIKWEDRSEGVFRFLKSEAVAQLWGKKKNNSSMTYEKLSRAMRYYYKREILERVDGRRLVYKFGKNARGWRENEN
# In short: as §1
# [7] = target: SPI1 (Homo sapiens, UniProt P17947 1-270); details: protein: recombinant; tags: N-terminal GST; dsDNA, one strand shown
# In short: as §1
# [8] = target: SPIB (Homo sapiens, UniProt Q01892 1-262); details: protein: recombinant; tags: N-terminal GST; dsDNA, one strand shown
# In short: as §1
# [9] = target: T6, ELK3 (Homo sapiens, UniProt P41970 1-407); details: protein: recombinant; tags: N-terminal GST; dsDNA, one strand shown
# T6 sequence: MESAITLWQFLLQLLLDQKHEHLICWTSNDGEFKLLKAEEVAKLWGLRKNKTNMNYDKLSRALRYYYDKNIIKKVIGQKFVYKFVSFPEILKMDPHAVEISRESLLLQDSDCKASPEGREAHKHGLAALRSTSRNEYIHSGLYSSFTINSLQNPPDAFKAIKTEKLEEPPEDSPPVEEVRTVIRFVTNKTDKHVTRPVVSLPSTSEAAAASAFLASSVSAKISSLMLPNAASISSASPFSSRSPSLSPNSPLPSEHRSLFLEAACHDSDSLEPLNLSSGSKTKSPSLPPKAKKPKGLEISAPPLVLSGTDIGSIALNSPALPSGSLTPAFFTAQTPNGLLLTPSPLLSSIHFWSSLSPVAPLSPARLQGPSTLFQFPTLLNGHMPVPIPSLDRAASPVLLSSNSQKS
# In short: as §1
# [10] = target: T7, FEV (Homo sapiens, UniProt Q99581 1-238); details: protein: recombinant; tags: N-terminal GST; dsDNA, one strand shown
# T7 sequence: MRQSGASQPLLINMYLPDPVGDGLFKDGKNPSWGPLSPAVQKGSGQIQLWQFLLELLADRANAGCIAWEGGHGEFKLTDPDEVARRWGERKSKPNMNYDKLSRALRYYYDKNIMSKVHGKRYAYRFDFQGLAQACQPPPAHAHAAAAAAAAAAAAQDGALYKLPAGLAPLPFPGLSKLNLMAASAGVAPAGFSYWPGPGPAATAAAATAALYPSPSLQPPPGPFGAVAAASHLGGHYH
# In short: as §1
# [11] = target: ETV5 (Homo sapiens, UniProt P41161 1-510); details: protein: recombinant; tags: N-terminal GST; dsDNA, one strand shown
# In short: as §1
# [12] = target: HSF1 (Homo sapiens, UniProt Q00613 1-529); details: protein: recombinant; tags: N-terminal GST; chain copies: 3; dsDNA, one strand shown
# In short: as §1
# [13] = target: T8, SPIC (Homo sapiens, UniProt Q8N5J4 1-248); details: protein: recombinant; tags: N-terminal GST; dsDNA, one strand shown
# T8 sequence: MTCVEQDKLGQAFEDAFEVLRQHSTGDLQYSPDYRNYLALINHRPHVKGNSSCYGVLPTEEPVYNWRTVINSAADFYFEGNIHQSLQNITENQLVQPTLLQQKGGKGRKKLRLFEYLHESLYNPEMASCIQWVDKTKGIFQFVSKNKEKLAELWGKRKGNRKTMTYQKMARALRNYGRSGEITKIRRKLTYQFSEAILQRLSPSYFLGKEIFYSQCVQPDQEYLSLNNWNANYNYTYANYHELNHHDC
# In short: as §1
# [14] = target: ELF4 (Homo sapiens, UniProt Q99607 1-663); details: protein: recombinant; tags: N-terminal GST; dsDNA, one strand shown
# In short: as §1
# [15] = target: T9, ELK4 (Homo sapiens, UniProt P28324-2 1-405); details: protein: recombinant; tags: N-terminal GST; dsDNA, one strand shown
# T9 sequence: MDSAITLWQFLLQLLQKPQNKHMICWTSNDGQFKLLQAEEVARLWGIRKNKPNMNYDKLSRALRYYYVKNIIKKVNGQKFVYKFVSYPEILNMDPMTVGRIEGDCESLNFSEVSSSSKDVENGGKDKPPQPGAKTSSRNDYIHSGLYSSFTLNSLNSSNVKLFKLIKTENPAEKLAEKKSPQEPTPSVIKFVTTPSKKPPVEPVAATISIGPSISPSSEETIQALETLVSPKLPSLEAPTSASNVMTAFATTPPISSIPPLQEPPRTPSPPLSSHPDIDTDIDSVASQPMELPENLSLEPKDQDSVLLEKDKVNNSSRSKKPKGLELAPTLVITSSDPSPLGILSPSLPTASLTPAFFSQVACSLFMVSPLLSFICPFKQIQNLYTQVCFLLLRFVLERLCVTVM
# In short: as §1
# [16] = target: T10, ETV2 (Homo sapiens, UniProt O00321 1-342); details: protein: recombinant; tags: N-terminal GST; dsDNA, one strand shown
# T10 sequence: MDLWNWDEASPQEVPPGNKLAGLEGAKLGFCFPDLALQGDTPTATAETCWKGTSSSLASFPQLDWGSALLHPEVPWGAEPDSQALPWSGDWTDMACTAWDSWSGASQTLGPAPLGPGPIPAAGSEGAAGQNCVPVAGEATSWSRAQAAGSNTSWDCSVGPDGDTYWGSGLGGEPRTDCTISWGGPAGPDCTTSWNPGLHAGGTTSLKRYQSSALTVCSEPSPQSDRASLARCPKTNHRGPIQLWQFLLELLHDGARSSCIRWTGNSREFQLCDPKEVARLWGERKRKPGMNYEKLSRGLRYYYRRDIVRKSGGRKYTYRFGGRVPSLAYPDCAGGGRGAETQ
# In short: as §1
# [17] = target: T11, ELF3 (Homo sapiens, UniProt P78545 1-371); details: protein: recombinant; tags: N-terminal GST; dsDNA, one strand shown
# T11 sequence: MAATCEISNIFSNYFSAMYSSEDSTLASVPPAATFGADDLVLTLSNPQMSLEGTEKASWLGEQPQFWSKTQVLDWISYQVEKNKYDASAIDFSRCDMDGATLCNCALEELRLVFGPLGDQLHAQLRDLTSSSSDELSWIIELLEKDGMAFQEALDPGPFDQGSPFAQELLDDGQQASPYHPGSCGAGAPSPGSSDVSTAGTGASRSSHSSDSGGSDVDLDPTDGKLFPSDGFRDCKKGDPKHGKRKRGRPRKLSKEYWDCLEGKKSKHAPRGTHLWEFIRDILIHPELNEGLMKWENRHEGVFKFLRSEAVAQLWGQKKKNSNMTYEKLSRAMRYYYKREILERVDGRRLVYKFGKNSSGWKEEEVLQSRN
# In short: as §1
# [18] = target: CRX (Homo sapiens, UniProt O43186 1-299); details: protein: recombinant; tags: N-terminal GST; dsDNA, one strand shown
# In short: as §1
# [19] = target: ETV1 (Homo sapiens, UniProt P50549 1-477); details: protein: recombinant; tags: N-terminal GST; dsDNA, one strand shown
# In short: as §1
# SPIB, sequence (Q01892 whole entry): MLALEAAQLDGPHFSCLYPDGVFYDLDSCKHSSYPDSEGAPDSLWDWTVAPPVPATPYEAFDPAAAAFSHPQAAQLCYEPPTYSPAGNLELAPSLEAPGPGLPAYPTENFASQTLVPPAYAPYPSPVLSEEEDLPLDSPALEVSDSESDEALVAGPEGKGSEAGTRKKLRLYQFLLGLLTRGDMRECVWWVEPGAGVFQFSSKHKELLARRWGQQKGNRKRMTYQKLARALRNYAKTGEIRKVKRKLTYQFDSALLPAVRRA
# CRX, sequence (O43186 whole entry): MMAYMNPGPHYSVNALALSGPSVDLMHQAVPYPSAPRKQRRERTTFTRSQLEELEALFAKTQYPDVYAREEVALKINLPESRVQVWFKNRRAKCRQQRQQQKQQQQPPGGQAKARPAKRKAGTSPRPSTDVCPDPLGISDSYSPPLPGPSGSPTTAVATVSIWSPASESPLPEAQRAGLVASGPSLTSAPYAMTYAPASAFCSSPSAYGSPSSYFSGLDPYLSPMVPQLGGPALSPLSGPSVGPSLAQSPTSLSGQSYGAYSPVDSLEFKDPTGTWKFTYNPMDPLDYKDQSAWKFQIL
# ELF4, sequence (Q99607 whole entry): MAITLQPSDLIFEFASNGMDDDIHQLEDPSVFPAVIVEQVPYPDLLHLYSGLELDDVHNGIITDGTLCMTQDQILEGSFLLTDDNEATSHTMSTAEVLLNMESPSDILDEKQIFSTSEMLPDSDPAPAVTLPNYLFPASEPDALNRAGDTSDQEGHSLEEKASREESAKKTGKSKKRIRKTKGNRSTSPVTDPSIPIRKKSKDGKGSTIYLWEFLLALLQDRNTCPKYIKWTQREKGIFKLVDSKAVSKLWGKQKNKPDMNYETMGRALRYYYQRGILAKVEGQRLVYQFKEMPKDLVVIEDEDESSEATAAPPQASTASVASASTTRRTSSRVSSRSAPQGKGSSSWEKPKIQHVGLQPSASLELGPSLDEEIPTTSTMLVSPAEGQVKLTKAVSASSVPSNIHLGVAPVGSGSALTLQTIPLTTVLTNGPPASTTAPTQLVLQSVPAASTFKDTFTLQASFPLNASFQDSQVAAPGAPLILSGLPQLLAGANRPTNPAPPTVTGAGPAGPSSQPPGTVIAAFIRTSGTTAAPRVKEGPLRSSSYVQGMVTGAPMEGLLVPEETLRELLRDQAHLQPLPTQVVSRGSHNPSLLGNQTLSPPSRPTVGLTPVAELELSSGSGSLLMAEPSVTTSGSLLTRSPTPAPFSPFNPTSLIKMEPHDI
# ELF1, sequence (P32519 whole entry): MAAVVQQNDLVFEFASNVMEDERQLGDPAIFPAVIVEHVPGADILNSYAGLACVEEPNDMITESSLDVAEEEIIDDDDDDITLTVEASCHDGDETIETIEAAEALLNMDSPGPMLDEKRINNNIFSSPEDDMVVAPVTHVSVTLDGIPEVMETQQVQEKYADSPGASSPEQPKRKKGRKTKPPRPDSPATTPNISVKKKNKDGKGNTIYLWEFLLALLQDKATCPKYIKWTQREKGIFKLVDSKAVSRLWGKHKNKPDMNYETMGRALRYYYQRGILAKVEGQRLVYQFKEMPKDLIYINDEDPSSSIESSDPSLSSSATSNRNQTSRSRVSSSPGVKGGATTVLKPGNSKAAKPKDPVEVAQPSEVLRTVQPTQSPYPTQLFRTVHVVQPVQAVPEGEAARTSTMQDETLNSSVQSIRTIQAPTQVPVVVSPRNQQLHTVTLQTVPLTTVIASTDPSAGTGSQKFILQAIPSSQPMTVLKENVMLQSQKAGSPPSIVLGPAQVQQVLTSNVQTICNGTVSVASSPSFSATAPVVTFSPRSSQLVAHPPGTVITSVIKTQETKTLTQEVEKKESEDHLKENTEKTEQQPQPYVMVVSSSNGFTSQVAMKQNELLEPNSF
# ETV1, sequence (P50549 whole entry): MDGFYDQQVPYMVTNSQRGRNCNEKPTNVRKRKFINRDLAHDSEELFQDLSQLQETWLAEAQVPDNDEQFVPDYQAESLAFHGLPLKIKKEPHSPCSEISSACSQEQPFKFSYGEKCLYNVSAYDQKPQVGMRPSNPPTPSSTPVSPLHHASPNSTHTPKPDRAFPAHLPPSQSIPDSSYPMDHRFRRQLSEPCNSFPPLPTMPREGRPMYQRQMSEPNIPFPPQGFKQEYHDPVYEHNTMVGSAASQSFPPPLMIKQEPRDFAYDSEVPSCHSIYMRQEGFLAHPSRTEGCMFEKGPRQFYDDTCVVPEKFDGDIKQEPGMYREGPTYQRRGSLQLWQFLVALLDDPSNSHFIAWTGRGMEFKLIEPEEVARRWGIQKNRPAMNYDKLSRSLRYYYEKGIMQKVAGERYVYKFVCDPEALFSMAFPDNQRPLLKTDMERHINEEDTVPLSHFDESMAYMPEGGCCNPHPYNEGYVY
# HSF1, sequence (Q00613 whole entry): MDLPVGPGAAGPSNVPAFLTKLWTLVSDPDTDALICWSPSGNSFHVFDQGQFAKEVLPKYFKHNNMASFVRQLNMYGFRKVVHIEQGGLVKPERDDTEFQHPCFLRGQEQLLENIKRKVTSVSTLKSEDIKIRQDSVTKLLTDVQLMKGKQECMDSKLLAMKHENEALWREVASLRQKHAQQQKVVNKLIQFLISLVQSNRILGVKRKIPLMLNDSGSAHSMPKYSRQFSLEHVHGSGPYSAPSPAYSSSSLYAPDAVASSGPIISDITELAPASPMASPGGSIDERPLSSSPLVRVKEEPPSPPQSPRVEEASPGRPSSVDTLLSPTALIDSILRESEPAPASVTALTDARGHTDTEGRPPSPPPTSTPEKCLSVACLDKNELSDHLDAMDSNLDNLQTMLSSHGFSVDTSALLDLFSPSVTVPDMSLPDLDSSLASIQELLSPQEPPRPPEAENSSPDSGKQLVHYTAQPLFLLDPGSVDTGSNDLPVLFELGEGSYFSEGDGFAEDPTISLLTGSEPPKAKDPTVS
# ETV5, sequence (P41161 whole entry): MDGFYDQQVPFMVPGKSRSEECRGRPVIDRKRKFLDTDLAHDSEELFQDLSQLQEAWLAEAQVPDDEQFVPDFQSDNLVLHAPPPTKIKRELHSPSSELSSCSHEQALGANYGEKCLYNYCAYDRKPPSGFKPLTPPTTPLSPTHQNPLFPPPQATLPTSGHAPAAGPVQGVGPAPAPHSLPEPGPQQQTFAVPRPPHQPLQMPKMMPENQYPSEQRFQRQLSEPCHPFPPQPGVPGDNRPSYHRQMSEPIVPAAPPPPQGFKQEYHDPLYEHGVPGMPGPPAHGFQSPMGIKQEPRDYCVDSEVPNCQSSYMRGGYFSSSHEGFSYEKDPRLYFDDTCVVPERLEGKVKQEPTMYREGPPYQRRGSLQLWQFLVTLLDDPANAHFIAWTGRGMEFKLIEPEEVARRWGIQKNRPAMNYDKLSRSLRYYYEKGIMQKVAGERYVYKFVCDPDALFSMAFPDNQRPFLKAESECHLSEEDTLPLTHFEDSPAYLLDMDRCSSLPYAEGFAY
sequence,measurement,setting,value
ATTACC,binding signal,[1],"1.22 fold enrichment (6-mer frequency, TF over GST control)"
same,binding signal,[2],"1.13 fold enrichment (6-mer frequency, TF over GST control)"
same,binding signal,[3],"1.16 fold enrichment (6-mer frequency, TF over GST control)"
same,binding signal,[4],"1.26 fold enrichment (6-mer frequency, TF over GST control)"
same,binding signal,[5],"1.23 fold enrichment (6-mer frequency, TF over GST control)"
same,binding signal,[6],"1.4 fold enrichment (6-mer frequency, TF over GST control)"
same,binding signal,[7],"1.16 fold enrichment (6-mer frequency, TF over GST control)"
same,binding signal,[8],"1.36 fold enrichment (6-mer frequency, TF over GST control)"
same,binding signal,[9],"1.26 fold enrichment (6-mer frequency, TF over GST control)"
same,binding signal,[10],"1.25 fold enrichment (6-mer frequency, TF over GST control)"
same,binding signal,[11],"1.36 fold enrichment (6-mer frequency, TF over GST control)"
same,binding signal,[12],"1.58 fold enrichment (6-mer frequency, TF over GST control)"
same,binding signal,[13],"1.26 fold enrichment (6-mer frequency, TF over GST control)"
same,binding signal,[14],"1.17 fold enrichment (6-mer frequency, TF over GST control)"
same,binding signal,[15],"1.21 fold enrichment (6-mer frequency, TF over GST control)"
same,binding signal,[16],"1.4 fold enrichment (6-mer frequency, TF over GST control)"
same,binding signal,[17],"1.1 fold enrichment (6-mer frequency, TF over GST control)"
same,binding signal,[18],"2.17 fold enrichment (6-mer frequency, TF over GST control)"
same,binding signal,[19],"1.23 fold enrichment (6-mer frequency, TF over GST control)"

# Reference: article PMC7862700, “An all-to-all approach to the identification of sequence-specific readers for epigenetic DNA modifications on cytosine”
